Screen size: about 140,000 compounds; about 2,100 (1.5%) were called active. This excerpt belongs to a sample that is enriched for actives. Values without a mark were called inactive.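 The calls were made as follows: active = viability at or under a set limit, the compound median less 4 SD (cut at about 6% in these data); inactive = the rest.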
Test: primary screen for suppressors of beta-catenin knockout HCT116 cell growth, colon tumor, human (AID 818);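 also: 0% = Hyamine 1622 control at 20 µM and 100% = untreated cell control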
Conditions: CellTiter-Glo, 60 h, at 10 µM, hits give low values

Compared with `O=C(Nc1ccc(CSc2ccccc2)cc1)c1ccc(CN2CCOCC2)cc1`, `O=C(CSC(=S)N1CCOCC1)c1ccccc1` is higher in viability: 12.2% for the first, 98.3% for the second.

Going from `COc1ccc(Cl)cc1-n1c(C)cc(C(=O)OCC(=O)N2CC(=O)Nc3ccccc32)c1C` to `COc1ccc(-n2c(C)cc(C(=O)CN3C(=O)NC4(CCc5ccccc54)C3=O)c2C)cc1` (configuration not stated), the viability rises from 69.3% to 70.1%.

First: O=C(Nc1ccccc1)/C(=C/c1ccc([N+](=O)[O-])cc1)NC(=O)c1ccccc1
Second: Cc1cccc(NC(=O)c2sc(-c3ccccc3)nc2-c2ccc([N+](=O)[O-])cc2)c1
The viability of the first is higher: 87.1% for the first, 80.5% for the second.

First: Cc1cccc(N2C(=O)SC(SC(=Nc3ccccc3)Nc3ccccc3)C2=O)c1 (configuration not stated)
Second: N=c1c2c(-c3ccccc3)c(-c3ccccc3)oc2ncn1Cc1ccco1
The viability of the first is higher: 82.6% for the first, 59.7% for the second.

Going from `Cc1ccc(C(=O)N/C(=C/c2cccnc2)C(=O)O)cc1` to `Cc1ccc(Sc2ccncc2S(N)(=O)=O)cc1`, the viability falls from 87.7% to 87.3%.

Going from `CC(C)(C)c1nnc(N/N=C/c2ccc(O)cc2)n(N)c1=O` to `CCN(CC)c1ccc(/C=N/Nc2nc(C)cc(=O)[nH]2)cc1`, the viability falls from 90.8% to 76.5%.

Compared with `O=C(Nc1cccc(Cl)c1)Nc1ccccc1NS(=O)(=O)c1cccs1`, `Cc1ccc(C)c(NC(=O)CCC(=O)NNC(=O)c2cccs2)c1` is higher in viability: 71.1% for the first, 96.8% for the second.

Going from `O=C(Nc1cc(N2CCOCC2)ncn1)NC1(C(F)(F)F)Oc2ccc(Cl)cc2O1` (configuration not stated) to `Cc1cc(N2CCOCC2)nc(-c2ccc(Br)cc2)n1`, the viability rises from 76.8% to 82.4%.

Compared with `Cc1csc(NC(=O)CN2CCCCCC2)n1`, `O=C(COC(=O)/C=C/c1ccc(S(=O)(=O)N2CCCCCC2)cc1)NCc1ccccc1Cl` is higher in viability: 93.4% for the first, 106% for the second.

Compared with `Cc1ccn(CC(=O)N2N=C(C(F)F)CC2(O)C(F)F)n1` (configuration not stated), `C=CCn1c(SCC(N)=O)nnc1-c1cc2c(s1)CCC(CC)C2` (configuration not stated) is lower in viability: 101% for the first, 91.1% for the second.

First: N#C/C(=C\C1=C(N2CCOCC2)C(=C\c2ccccc2)/CC1)C(=O)Nc1ccccc1F
Second: COc1cccc(/C=N/NC(=O)CNC(=O)c2ccc(S(=O)(=O)N3CCOCC3)cc2)c1OC
The viability of the first is lower: 65.8% for the first, 90.8% for the second.

First: Oc1ccc(/C=N/NC2=NCCCCC2)c(O)c1
Second: O=C(/C=C\c1ccc2c(c1)OCO2)NC1(C(=O)Nc2ccc3c(c2)OCCO3)CCCCC1
The viability of the first is lower: 94.7% for the first, 102% for the second.

First: CCOC(=O)c1c(NC(=O)C2(C)Cc3ccccc3C(=O)O2)sc2c1CCCC2 (configuration not stated)
Second: COC(=O)c1c(NC(=O)CN2CCN(S(=O)(=O)c3ccccc3[N+](=O)[O-])CC2)sc2c1CCC(C)C2 (configuration not stated)
The viability of the first is lower: 79.4% for the first, 90.5% for the second.

Going from `COc1ccc2nc(Nc3nc4cc5c(cc4s3)OCCO5)sc2c1` to `CCOc1ccc2nc(Nc3nc4ccc(NC(C)=O)cc4s3)sc2c1`, the viability falls from 90.5% to 74.6%.

Going from `COc1ccc(C2=NN(C(=O)c3cccnc3)C(c3ccccc3)C2)cc1` (configuration not stated) to `Cc1ccc(SCC(=O)c2sc(-c3ccccc3)nc2C)cc1`, the viability falls from 100% to 94.5%.

Compared with `CCC1CCc2c(sc(NC(C)=O)c2C#N)C1` (configuration not stated), `CC(=O)CCC(=O)c1ccc2ccccc2c1` is lower in viability: 101% for the first, 99.5% for the second.

Going from `CCNc1nc(NC(C)C)nc(N2CC(=O)N(CC(=O)OCC)C2=N)n1` to `CCOC(=O)NN1C(=O)c2ccccc2NC1c1ccccc1O` (configuration not stated), the viability rises from 94.3% to 95%.

Compared with `CCCn1c(=O)c2c(C(F)(F)F)cc(-c3cccs3)nc2n(CCC)c1=O`, `CCCCn1c(O)c(N=NC(=O)Cn2c(C(F)(F)F)nc3ccccc32)c2ccccc21` is higher in viability: 90% for the first, 93.1% for the second.

First: O=C1CCCCC(=O)c2ccccc2N1
Second: OCCCN1c2ccccc2Nc2nnc(-c3ccccc3)cc21
The viability of the first is higher: 101% for the first, 46.3% for the second.

Compared with `CC(=O)OC(C)C[N+](C)(C)C` (configuration not stated), `CC(C)(C)NC(=O)C(=O)NCc1ccncc1` is lower in viability: 102% for the first, 98.5% for the second.

First: Cn1ncc2c(NNC(=O)Cc3cccc4ccccc34)ncnc21
Second: COC(=O)c1sc2ncccc2c1OCc1ccc(Cl)cc1Cl
The viability of the first is higher: 86.8% for the first, 67.4% for the second.

`NS(=O)(=O)c1ccc(N=Cc2ccc(Br)s2)cc1` and `COc1cc2c(cc1OC)C(Nc1ccc(S(N)(=O)=O)cc1)=NC(C)(C)C2` are the same in viability: 101% for the first, 101% for the second.

Compared with `CNC(=O)c1csc(-c2ccccc2)n1`, `Cc1nc(SCc2ccc(F)cc2)c([N+](=O)[O-])[nH]1` is lower in viability: 96.8% for the first, 89.8% for the second.

Compared with `CCCC1OC23CCCCC2C(C#N)(C#N)C1(C#N)C(=N)O3` (configuration not stated), `COc1cc2c(cc1OC)C(C(C)C)=NC(C)(C)C2` is higher in viability: 85.5% for the first, 95.1% for the second.

Molecule `COc1ccc(C(=O)O/N=C(\N)Cc2ccc(Cl)cc2Cl)cc1OC` has a viability of 79.8%.

With `CCOC(=O)/C(=C\c1ccc([N+](=O)[O-])cc1)C(=O)c1cc(C(C)=O)c(Nc2ccccc2)s1` the viability was 1.71% (active).
With `c1ccc2c(c1)CSc1sccc1C2=C1CCNCC1` the viability was 3.31% (active).
With `Cc1csc(NC(=O)NC2(C(F)(F)F)Oc3ccccc3O2)n1` the viability was 5.7% (active).
With `CCN(CC)c1ccc(/C=N/Nc2nc(C)cc(C)n2)c(O)c1` the viability was 5.53% (active).
For `COc1ccc2nc(Nc3nc4ccc(NC(C)=O)cc4s3)sc2c1`, the viability was 2.25% (active).
With `CN1CCN(CC(=O)Nc2sc3c(c2C#N)CCC(C(C)(C)C)C3)CC1` (configuration not stated) the viability was 3.32% (active).
For `Oc1c(Cl)cc(Cl)c(Cl)c1Cc1c(O)c(Cl)cc(Cl)c1Cl`, the viability was 4.83% (active).
With `c1ccc2c(c1)C(=NC1CCCCC1)NC2=NC1CCCCC1` the viability was 5.56% (active).
For `CC(C[N+](C)(C)C)OC(N)=O` (configuration not stated), the viability was 1.28% (active).
With `Cc1nc(-c2ccccc2)sc1C(=O)/C=C/c1ccccc1` the viability was 4.4% (active).
With `N=c1c2c(-c3ccccc3)c(-c3ccccc3)n(Cc3ccccc3)c2ncn1CCCO` the viability was 1.54% (active).
With `NC(N)=N/N=C/c1ccc(OCc2ccc(Cl)cc2Cl)cc1` the viability was 1.64% (active).
In the case of `COc1cc2c(cc1O)C(SC)=NC(C)(C)C2`, the viability is reported as 2.29% (active).
